Measurements as given in PubChem BioAssay AID1159580 (chemical genetic matrix, 2015).
The campaign covered roughly 5,500 compounds. About 2,000 (36%) were called active. Not shown: some 18% with an inconclusive outcome. Cut-off read from the data, not from the text of the source: active = normalized growth mostly below about 0.91 (no sharp cut-off); inconclusive = no clear call, values can overlap the other calls; inactive = mostly above about 0.92. Some of the results follow.

Assay: chemical genetic growth profiling, strain panel (AID 1159580);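 note: tested at 20 µM; growth read once vehicle control cultures reached saturation at 30 °C; 1 = growth at the plate median or of vehicle wells; lower values mean less growth of the strain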
Conditions: growth OD
[1] = S. cerevisiae deletion strains, locus YDR150W, strain NUM1, stronger effect = lower value
[2] = S. cerevisiae deletion strains, locus YPL055C, strain LGE1, stronger effect = lower value
[3] = S. cerevisiae deletion strains, locus YPL241C, strain CIN2, stronger effect = lower value

Measured: normalized growth

CSC(N)=NCCC[C@H](N)C(=O)O
inactive: S. cerevisiae deletion strains, locus YAL040C, strain CLN3, stronger effect = lower value 1.1 | S. cerevisiae deletion strains, locus YCL061C, strain MRC1 (second series), stronger effect = lower value 1.01 | [1] 1.02 | S. cerevisiae deletion strains, locus YDR363W, strain ESC2, stronger effect = lower value 0.997 | S. cerevisiae deletion strains, locus YER002W, strain NOP16, stronger effect = lower value 1.02 | S. cerevisiae deletion strains, locus YMR307W, strain GAS1, stronger effect = lower value 1 | S. cerevisiae deletion strains, locus YNL175C, strain NOP13, stronger effect = lower value 1.01 | S. cerevisiae deletion strains, locus YNL197C, strain WHI3, stronger effect = lower value 1 | S. cerevisiae deletion strains, locus YNL224C, strain SQS1, stronger effect = lower value 1 | S. cerevisiae deletion strains, locus YOR083W, strain WHI5 (second series), stronger effect = lower value 1 | [2] 1 | [3] 1.01

COc1ccc(OC)c(S(=O)(=O)N2CCc3cc(OC)c(OC)cc3C2C)c1 (stereo unspecified)
inactive: S. cerevisiae deletion strains, locus YAL013W, strain DEP1, stronger effect = lower value 1 | S. cerevisiae deletion strains, locus YBR229C, strain ROT2, stronger effect = lower value 0.998 | S. cerevisiae deletion strains, locus YCL061C, strain MRC1, stronger effect = lower value 0.994 | S. cerevisiae deletion strains, locus YDL101C, strain DUN1, stronger effect = lower value 0.972 | S. cerevisiae deletion strains, locus YDL134C, strain PPH21, stronger effect = lower value 0.992 | [1] 0.909 | S. cerevisiae deletion strains, locus YEL061C, strain CIN8, stronger effect = lower value 0.998 | S. cerevisiae deletion strains, locus YGR078C, strain PAC10, stronger effect = lower value 0.99 | S. cerevisiae deletion strains, locus YHR030C, strain SLT2, stronger effect = lower value 0.996 | S. cerevisiae deletion strains, locus YHR087W, strain rtc3, stronger effect = lower value 1.03 | S. cerevisiae deletion strains, locus YJL187C, strain SWE1, stronger effect = lower value 1.01 | S. cerevisiae deletion strains, locus YJR043C, strain POL32, stronger effect = lower value 0.973 | S. cerevisiae deletion strains, locus YJR075W, strain HOC1, stronger effect = lower value 0.999 | S. cerevisiae deletion strains, locus YKL190W, strain CNB1, stronger effect = lower value 0.984 | S. cerevisiae deletion strains, locus YLR039C, strain RIC1, stronger effect = lower value 0.948 | S. cerevisiae deletion strains, locus YLR058C, strain SHM2 (second series), stronger effect = lower value 1.02 | S. cerevisiae deletion strains, locus YLR085C, strain ARP6, stronger effect = lower value 1.02 | S. cerevisiae deletion strains, locus YLR262C, strain YPT6, stronger effect = lower value 1.02 | S. cerevisiae deletion strains, locus YML094W, strain GIM5, stronger effect = lower value 1.03 | S. cerevisiae deletion strains, locus YMR219W, strain ESC1, stronger effect = lower value 1 | S. cerevisiae deletion strains, locus YMR263W, strain SAP30, stronger effect = lower value 1.01 | S. cerevisiae deletion strains, locus YNL153C, strain GIM3, stronger effect = lower value 0.994 | S. cerevisiae deletion strains, locus YNL298W, strain CLA4 (second series), stronger effect = lower value 0.993 | S. cerevisiae deletion strains, locus YNL322C, strain KRE1, stronger effect = lower value 1 | S. cerevisiae deletion strains, locus YNR030W, strain Alg12, stronger effect = lower value 1 | [2] 1.02 | [3] 0.996 | S. cerevisiae deletion strains, locus YPR135W, strain CTF4, stronger effect = lower value 0.947 | S. cerevisiae strains, strain wild type, stronger effect = lower value 0.972
